# Results from PubChem BioAssay (EPA / NIEHS).
# Some compounds were tested as several samples or in several runs, with calls that do not always agree. The source made the active and inactive calls. Rule for the calls: active = hit-call score of the fitted dose curve at least 0.9, where 1 is the maximum; inactive = score below 0.9.
# Assays:
# [1] = read-out: Interleukin-8 (IL8), CXCL8 (gene 3576); assay: BSK_KF3CT_IL8: BioMAP Diversity Plus: KF3CT Assay for Interleukin-8 (IL8) Biomarker Activity (AID 2284254); conditions: primary human keratinocytes with fibroblasts
# Outline: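 Human keratinocyte/foreskin fibroblast co-culture dosed 24 h; IL-8 measured by ELISA relative to DMSO. Parallel cultures stained with SRB for total protein to flag cytotoxicity.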
# [2] = read-out: Macrophage Inflammatory Protein-1 Alpha (MIP1a), CCL3 (gene 6348); assay: BSK_IMphg_MIP1a: BioMAP Diversity Plus: IMphg Assay for Macrophage Inflammatory Protein-1 Alpha (MIP1a) Biomarker Activity (AID 2284255); conditions: primary human endothelial cells with macrophages
# Outline: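 Co-culture of human venular endothelial cells and macrophages exposed to compounds for 24 h; MIP-1a measured by ELISA relative to DMSO. Cytotoxicity assessed in parallel cultures by sulforhodamine B total-protein staining at 560 nm.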
# [3] = read-out: Plasminogen activator inhibitor-1 (PAI1), SERPINE1 (gene 5054); assay: BSK_MyoF_PAI1: BioMAP Diversity Plus: MyoF Assay for Plasminogen activator inhibitor-1 (PAI1) Biomarker Activity (AID 2284256); conditions: primary human lung fibroblasts;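 note: PAI-1 read 24 h after compound addition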
# Outline: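 Primary human lung fibroblasts treated with chemical for 24 h; PAI-1 levels quantified by ELISA relative to DMSO. Cytotoxicity was assessed in parallel cultures by SRB total-protein staining (0.1% SRB after 10% TCA fixation, 560 nm).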
# CD69, CD69 (gene 969) = assay: BSK_IMphg_CD69: BioMAP Diversity Plus: IMphg Assay for CD69 Biomarker Activity (AID 2284257); conditions: primary human endothelial cells with macrophages
# Outline: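 Human venular endothelial cells co-cultured with macrophages; CD69 quantified by ELISA 24 h after compound addition. Activity fitted in the positive direction relative to DMSO baseline; cytotoxicity tracked in parallel cultures via SRB total-protein staining.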
# [4] = read-out: Eotaxin 3, CCL26 (gene 10344); assay: BSK_BF4T_Eotaxin3: BioMAP Diversity Plus: BF4T Assay for Eotaxin 3 Biomarker Activity (AID 2284258); conditions: primary human bronchial epithelial cells with fibroblasts
# Outline: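 Co-culture of human bronchial epithelial cells and dermal fibroblasts, exposed to chemicals for 24 h versus DMSO. Eotaxin-3 quantified by ELISA; cytotoxicity checked in parallel cultures by sulforhodamine B total-protein staining.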
# [5] = read-out: Monocyte Chemoattractant Protein-1 (MCP1), CCL2 (gene 6347); assay: BSK_BF4T_MCP1: BioMAP Diversity Plus: BF4T Assay for Monocyte Chemoattractant Protein-1 (MCP1) Biomarker Activity (AID 2284259); conditions: primary human bronchial epithelial cells with fibroblasts
# Outline: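 Co-culture of bronchial epithelial cells and dermal fibroblasts dosed with chemical; MCP-1 measured by ELISA 24 h later. Activity fitted in positive direction versus DMSO; cytotoxicity checked by SRB staining in parallel cultures.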
# [6] = read-out: Interleukin-8 (IL8), CXCL8 (gene 3576); assay: BSK_MyoF_IL8: BioMAP Diversity Plus: MyoF Assay for Interleukin-8 (IL8) Biomarker Activity (AID 2284261); conditions: primary human lung fibroblasts
# Outline: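 Human lung fibroblast (MyoF system) cultures dosed for 24 h, then IL-8 measured by ELISA. Response taken relative to DMSO; parallel SRB total-protein staining for cytotoxicity.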
# CD90, THY1 (gene 7070) = assay: BSK_BF4T_CD90: BioMAP Diversity Plus: BF4T Assay for CD90 Biomarker Activity (AID 2284262); conditions: primary human bronchial epithelial cells with fibroblasts
# Outline: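 Co-culture of human bronchial epithelial cells and dermal fibroblasts, 24 h compound exposure. Cell-surface CD90 measured by ELISA relative to DMSO; parallel SRB total-protein staining for cytotoxicity.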
# [7] = read-out: Interleukin-8 (IL8), CXCL8 (gene 3576); assay: BSK_BF4T_IL8: BioMAP Diversity Plus: BF4T Assay for Interleukin-8 (IL8) Biomarker Activity (AID 2284263); conditions: primary human bronchial epithelial cells with fibroblasts
# Outline: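 Human bronchial epithelial cells with dermal fibroblasts co-culture; IL-8 measured by ELISA 24 hours after dosing, fitted vs DMSO. Cytotoxicity tracked in parallel cultures by SRB total-protein staining.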
# [8] = read-out: Interleukin-1 alpha (IL1a), IL1A (gene 3552); assay: BSK_BF4T_IL1a: BioMAP Diversity Plus: BF4T Assay for Interleukin-1 alpha (IL1a) Biomarker Activity (AID 2284264); conditions: primary human bronchial epithelial cells with fibroblasts
# Outline: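 Human bronchial epithelial cells co-cultured with dermal fibroblasts, dosed and read at 24 h. Secreted/surface IL-1α quantified by ELISA; gain-of-signal fitted relative to DMSO baseline. Parallel SRB total-protein staining tracked cytotoxicity.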
# Decorin, DCN (gene 1634) = assay: BSK_MyoF_Decorin: BioMAP Diversity Plus: MyoF Assay for Decorin Biomarker Activity (AID 2284265); conditions: primary human lung fibroblasts
# Outline: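 Human lung fibroblast cultures were dosed for 24 h, and decorin was then measured by ELISA. Parallel cultures were stained with sulforhodamine B for total protein as a cytotoxicity check. Gain of signal was fitted relative to DMSO.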
# KRT18 (gene 3875) = assay: BSK_BF4T_Keratin818: BioMAP Diversity Plus: BF4T Assay for Keratin 818 Biomarker Activity (AID 2284266); conditions: primary human bronchial epithelial cells with fibroblasts
# Outline: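 Co-culture of human bronchial epithelial cells and dermal fibroblasts, chemical exposure 24 h. Keratin 8/18 measured by ELISA; positive-direction fit vs DMSO. SRB total protein run in parallel cultures for cytotoxicity.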
# [9] = BSK_MyoF_SRB: Viability Assessment in the BioMAP Diversity Plus: MyoF Assay (AID 2284267); conditions: primary human lung fibroblasts;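 note: total protein by SRB absorbance in parallel cultures as cytotoxicity measure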
# Outline: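 Human lung fibroblasts dosed with chemical and assessed 24 h later for overt cytotoxicity in parallel cultures. Total protein quantified by sulforhodamine B staining (0.1% SRB after 10% TCA fixation), read at 560 nm, analysed in positive direction versus DMSO baseline.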
# [10] = read-out: Matrix Metallopeptidase 1 (MMP1), MMP1 (gene 4312); assay: BSK_MyoF_MMP1: BioMAP Diversity Plus: MyoF Assay for Matrix Metallopeptidase 1 (MMP1) Biomarker Activity (AID 2284268); conditions: primary human lung fibroblasts
# Outline: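 Human lung fibroblast primary cells; MMP1 measured by ELISA 24 h after dosing, fitted in the positive direction relative to DMSO. Parallel SRB staining (0.1%, after 10% TCA fixation, 560 nm) assesses overt cytotoxicity.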
# [11] = read-out: TIMP metallopeptidase inhibitor 1 (TIMP1), TIMP1 (gene 7076); assay: BSK_MyoF_TIMP1: BioMAP Diversity Plus: MyoF Assay for TIMP metallopeptidase inhibitor 1 (TIMP1) Biomarker Activity (AID 2284269); conditions: primary human lung fibroblasts
# Outline: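 ELISA quantified TIMP-1 levels after 24 h dosing of primary human lung fibroblasts, with DMSO as baseline. Parallel SRB total protein staining (0.1% SRB after TCA fixation, 560 nm) flagged overt cytotoxicity.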
# [12] = read-out: Matrix Metallopeptidase 1 (MMP1), MMP1 (gene 4312); assay: BSK_BF4T_MMP1: BioMAP Diversity Plus: BF4T Assay for Matrix Metallopeptidase 1 (MMP1) Biomarker Activity (AID 2284270); conditions: primary human bronchial epithelial cells with fibroblasts
# Outline: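 Co-culture of human bronchial epithelial cells and dermal fibroblasts; MMP-1 levels measured by ELISA 24 hours after chemical dosing, relative to DMSO. Cytotoxicity checked in parallel cultures by SRB total-protein staining.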
# [13] = read-out: Matrix Metallopeptidase 3 (MMP3), MMP3 (gene 4314); assay: BSK_BF4T_MMP3: BioMAP Diversity Plus: BF4T Assay for Matrix Metallopeptidase 3 (MMP3) Biomarker Activity (AID 2284271); conditions: primary human bronchial epithelial cells with fibroblasts
# Outline: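 Co-culture of human bronchial epithelial cells and dermal fibroblasts dosed 24 h; MMP-3 measured by ELISA, positive-direction fit versus DMSO. Cytotoxicity tracked by SRB total-protein staining (560 nm) in parallel cultures.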
# [14] = read-out: Tissue plasminogen activator (tPA), PLAT (gene 5327); assay: BSK_BF4T_tPA: BioMAP Diversity Plus: BF4T Assay for Tissue plasminogen activator (tPA) Biomarker Activity (AID 2284272); conditions: primary human bronchial epithelial cells with fibroblasts
# Outline: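 tPA level quantified by ELISA at 24 h post-treatment in bronchial epithelial/dermal fibroblast co-cultures, gain of signal scored against DMSO baseline. Parallel cultures stained with 0.1% SRB (560 nm) to flag overt cytotoxicity.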
# [15] = read-out: Intercellular Adhesion Molecule 1 (ICAM1), ICAM1 (gene 3383); assay: BSK_BF4T_ICAM1: BioMAP Diversity Plus: BF4T Assay for Intercellular Adhesion Molecule 1 (ICAM1) Biomarker Activity (AID 2284260); conditions: primary human bronchial epithelial cells with fibroblasts
# Outline: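 Co-culture of human bronchial epithelial cells and dermal fibroblasts exposed 24 h to chemical; cell-surface ICAM-1 quantified by ELISA. Parallel SRB total-protein staining assessed cytotoxicity; activity fitted relative to DMSO.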
compound,measurement,setting,value
CCCCCCCCC(F)(F)C(F)(F)C(F)(F)C(F)(F)C(F)(F)C(F)(F)F,outcome,[1],inactive
same,outcome,[2],inactive
same,outcome,[3],inactive
same,outcome,"CD69, CD69 (gene 969)",inactive
same,outcome,[4],inactive
same,outcome,[5],inactive
same,outcome,[6],inactive
same,outcome,"CD90, THY1 (gene 7070)",inactive
same,outcome,[7],inactive
same,outcome,[8],inactive
same,outcome,"Decorin, DCN (gene 1634)",inactive
same,outcome,KRT18 (gene 3875),inactive
same,outcome,[9],inactive
same,outcome,[10],inactive
same,outcome,[11],inactive
same,outcome,[12],inactive
same,outcome,[13],inactive
same,outcome,[14],inactive
O=S(=O)(OCC(F)F)C(F)(F)F,outcome,[1],inactive
same,outcome,[2],inactive
same,outcome,[3],inactive
same,outcome,"CD69, CD69 (gene 969)",inactive
same,outcome,[4],inactive
same,outcome,[5],inactive
same,outcome,[15],inactive
same,outcome,[6],inactive
same,outcome,"CD90, THY1 (gene 7070)",inactive
same,outcome,[7],inactive
same,outcome,[8],inactive
same,outcome,"Decorin, DCN (gene 1634)",inactive
same,outcome,KRT18 (gene 3875),inactive
same,outcome,[9],inactive
same,outcome,[10],inactive
same,outcome,[11],inactive
same,outcome,[12],inactive
same,outcome,[14],inactive
NC(=O)C(F)(F)C(F)(F)C(F)(F)C(F)(F)F,outcome,[1],inactive
same,outcome,[2],inactive
same,outcome,[3],inactive
same,outcome,"CD69, CD69 (gene 969)",inactive
same,outcome,[4],inactive
same,AC50,[5],26.5 µM (active)
same,outcome,[5],inactive
same,outcome,[6],inactive
same,outcome,"CD90, THY1 (gene 7070)",inactive
same,outcome,[7],inactive
same,outcome,[8],inactive
same,outcome,"Decorin, DCN (gene 1634)",inactive
same,outcome,KRT18 (gene 3875),inactive
same,outcome,[9],inactive
same,outcome,[10],inactive
same,outcome,[11],inactive
same,outcome,[12],inactive
same,outcome,[13],inactive
same,outcome,[14],inactive
FC(F)(Br)C(F)(F)C(F)(F)C(F)(F)C(F)(F)C(F)(F)Br,AC50,[1],30 µM (active)
same,outcome,[1],inactive
same,outcome,[2],inactive
same,outcome,[3],inactive
same,outcome,"CD69, CD69 (gene 969)",inactive
same,outcome,[4],inactive
same,outcome,[5],inactive
same,outcome,[6],inactive
same,outcome,"CD90, THY1 (gene 7070)",inactive
same,outcome,[7],inactive
same,outcome,[8],inactive
same,outcome,"Decorin, DCN (gene 1634)",inactive
same,outcome,KRT18 (gene 3875),inactive
same,outcome,[9],inactive
same,outcome,[10],inactive
same,outcome,[11],inactive
same,outcome,[12],inactive
same,outcome,[13],inactive
same,outcome,[14],inactive
FC(F)(F)C(F)(F)C(F)(F)C(F)(F)C(F)(F)CCI,outcome,[1],inactive
same,outcome,[2],inactive
same,outcome,[3],inactive
same,outcome,"CD69, CD69 (gene 969)",inactive
same,AC50,[4],38.6 µM (active)
same,outcome,[4],inactive
same,outcome,[5],inactive
same,outcome,[6],inactive
same,outcome,"CD90, THY1 (gene 7070)",inactive
same,outcome,[7],inactive
same,outcome,[8],inactive
same,outcome,"Decorin, DCN (gene 1634)",inactive
same,outcome,KRT18 (gene 3875),inactive
same,outcome,[9],inactive
same,outcome,[10],inactive
same,outcome,[11],inactive
same,outcome,[12],inactive
same,outcome,[14],inactive
FC(F)(F)C(F)(F)C(F)(F)C(F)(F)C(F)(F)C(F)(F)C(F)(F)C(F)(F)CCS,outcome,[1],inactive
same,outcome,[2],inactive
same,outcome,[3],inactive
same,outcome,"CD69, CD69 (gene 969)",inactive
same,outcome,[4],inactive
same,outcome,[5],inactive
same,outcome,[15],inactive
same,outcome,[6],inactive
same,outcome,"CD90, THY1 (gene 7070)",inactive
same,outcome,[7],inactive
same,outcome,[8],inactive
same,outcome,"Decorin, DCN (gene 1634)",inactive
same,outcome,KRT18 (gene 3875),inactive
same,outcome,[9],inactive
same,outcome,[10],inactive
same,outcome,[11],inactive
same,outcome,[12],inactive
same,outcome,[14],inactive
